This is a sample that favours compounds with a hit; in the whole collection about 5.2% have one here.
GRIN3A LBD mod: modulators (binders) of human NR3A ligand-binding domain. NR3A LBD differential scanning fluorimetry, Tm shift; 0% = protein alone, 100% = glycine-bound protein. Tm shift relative to glycine control, % at 25 µM. 340,000 compounds, 2.5% hits;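 active = melting temperature shift of at least 10% of the positive control shift, at one fixed dose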
NadD block: NadD (S. aureus) enzyme inhibition; purified NadD enzyme, colorimetric absorbance read-out; inhibition, % at 20 µM; 360,000 compounds, 0.78% hits; in the data active = inhibition above about 26%
SKN-1 block: C. elegans SKN-1 inhibition; C. elegans VP596 Pgst-4::GFP/RFP ratio, acrylamide-induced, 24 h; inhibition, % at 21.8 µM; 360,000 compounds, 0.49% hits;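 active = interference check ratio from 0.5 to 1.5 plus GFP to RFP signal ratio inhibition reaching or exceeding a fixed threshold, cut at about 30% in these data, passing the limit was not always enough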
Vif imaging: inhibitors of HIV Vif | inhibition, % at 7.49 µM | AID 602346 | HEK293T cells, Vif self-association by quenched fluorescence, imaging, 24 h | 340,000 compounds, 0.35% hits; in the data active = inhibition above about 50%, passing the limit was not always enough; inconclusive = no clear call, values can overlap the other calls; inactive = below about 31%
SMARCA2 act: SMARCA2 function activation, primary screen; AID 652017; activation, % at 9.1 µM; 370,000 compounds, 1% hits; MG213 cells, MMTV-luciferase reporter, dexamethasone, overnight; in the data active = activation above about 7.8%
esBAF inh: blocks esBAF chromatin remodeling in mouse ES cells; 350,000 compounds, 2% hits; reporter increase, % at 12.5 µM; Bmi1-luciferase knock-in reporter, 24 h; 100% = twice the neutral-well signal; AID 602393; in the data active = activation above about 40%; inconclusive = no clear call, values can overlap the other calls;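 also: a rise in the Bmi1 reporter signal indicates esBAF inhibition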
SMARCA2 act conf: confirmation of SMARCA2 (BRM) function activators. activation, % at 9.1 µM. MG213 cells, MMTV-luciferase with dexamethasone, luminescence, overnight; MG213 cells expressing E1A, Rb sequestered; DMSO wells 0%, reference activator 100%. AID 652260. 3,500 compounds, 30% hits. shares compounds with SMARCA2 act;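 active = activation above its plate's cutoff, the mean activation of tested wells plus 3 SD, cut at about 7.9% in these data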
GAL4-VP16 Luc: counter-screen for SMARCA2 activators: GAL4-VP16 luciferase reporter activation; HEK293 GAL4-VP16 pG5luc reporter, luciferase luminescence; scaled: DMSO wells 0%, SAHA wells 100%; 3,500 compounds, 41% hits; AID 686939; activation, % at 9.1 µM; shares compounds with SMARCA2 act;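 active = activation above the solvent-only control well mean plus 3 SD, averaged across control plates, cut at about 5.2% in these data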
Hits are given with their value; . = inactive; ? = inconclusive; / = not tested or not shown.

SMILES	GRIN3A LBD mod	NadD block	SKN-1 block	Vif imaging	SMARCA2 act	esBAF inh	SMARCA2 act conf	GAL4-VP16 Luc
CCOC(=O)N1CCN(S(=O)(=O)c2ccc(C(=O)Nc3sc4c(c3C#N)CCC4)cc2)CC1	.	.	.	/	10.9	.	.	.
COC(=O)Cn1c(CN2CCOCC2)nc2c1c(=O)n(C)c(=O)n2C	.	.	.	/	8.3	.	.	.
Nc1nc(SCc2ccccn2)c2ncn(C3CCCC3)c2n1	.	.	.	.	8.2	44.3	.	.
O=C(C[C@@H]1C=C[C@@H](NC(=O)C2CC2)[C@@H](CO)O1)NC1CCC1	/	/	/	/	/	.	/	/
C=CCc1cccc(/C=N/NC(=O)CNc2ccccc2)c1O	.	.	.	.	.	.	/	/
CC(=O)NCCc1ccc(C(=O)COC(=O)c2cccn2C)cc1	.	.	.	.	9.2	.	.	.
CN(C)C(=O)C[C@H]1CC[C@@H](NC(=O)C2CC2)[C@H](CO)O1	/	/	/	/	/	.	/	/
Cc1ccc(S(=O)(=O)Nc2ccc3c(c2)C(=O)N([C@@H](C)CO)C[C@H](C)[C@H](CN(C)C(=O)Nc2cccc4ccccc24)O3)cc1	/	/	/	/	/	.	/	/
Cc1ccsc1/C=C/c1ccc2cccc(O)c2n1	.	.	.	.	13.0	/	.	19.1
c1ccc(-n2cnc3cc(NCc4ccco4)ccc32)cc1	.	.	.	.	9.6	/	.	8.2
COc1cc(Nc2c3ccccc3nc3ccccc23)cc(OC)c1OC	.	.	.	.	8.2	.	30.5	.
Cc1ccc2cc3cc(C(=O)NCc4ccc5c(c4)OCO5)oc3nc2c1	.	.	.	/	.	.	/	/
Cc1ccc(C)c(NC(=S)c2ccc3ccccc3n2)c1	.	.	.	.	8.5	76	.	10
N#Cc1c2n(c3c(=O)[nH]cnc13)CCCC2	.	.	.	.	9.3	.	.	.
Cc1noc(C)c1S(=O)(=O)N(C)C[C@H]1OCCCC[C@@H](C)Oc2ccc(NS(=O)(=O)c3cccs3)cc2C(=O)N([C@@H](C)CO)C[C@H]1C	/	/	/	/	/	.	/	/
COc1cccc(C(=O)Nc2ccc(F)c(F)c2F)c1	.	.	.	.	9.0	/	.	7.9
Cc1noc(C)c1S(=O)(=O)N(C)C[C@@H]1OCCCC[C@@H](C)Oc2ccc(NC(=O)Nc3ccc(C(F)(F)F)cc3)cc2C(=O)N([C@H](C)CO)C[C@H]1C	/	/	/	/	/	.	/	/
Cc1noc(C)c1NC(=O)NCC[C@H]1CC[C@@H](NC(=O)c2ccccc2)[C@@H](CO)O1	/	/	/	/	/	.	/	/
CN1CCc2c(sc3c2C(=O)NC(c2cccc(OC(=O)c4cccs4)c2)N3)C1 (centres undefined)	.	.	.	.	14	42	.	11
C[C@@H]1CN([C@H](C)CO)C(=O)c2cccc(NS(=O)(=O)c3ccc(F)cc3)c2O[C@H]1CN(C)Cc1ccncc1	/	/	/	/	/	.	/	/
C[C@H](CO)N1C[C@H](C)[C@@H](CN(C)C(=O)C2CCCCC2)Oc2cc(-c3cncnc3)ccc2S1(=O)=O	/	/	/	/	/	.	/	/
CSc1nc(SCCN(C)C)c2c3c(sc2n1)COC(C)(C)C3	.	.	.	.	8.1	/	.	.
COc1ccc(NC(=O)N(C)C[C@H]2OCCCC[C@@H](C)Oc3ccc(NS(=O)(=O)c4c(C)noc4C)cc3C(=O)N([C@@H](C)CO)C[C@H]2C)cc1	/	/	/	/	/	.	/	/
COc1ccc(-c2nnc(SCC(=O)NCc3cccs3)n2C)cc1	.	.	.	.	.	.	/	/
Cc1cc(C(=O)COC(=O)c2ccc(Br)o2)c(C)n1C	.	.	.	.	9.7	45	15	6.5
SMILES	GRIN3A LBD mod	NadD block	SKN-1 block	Vif imaging	SMARCA2 act	esBAF inh	SMARCA2 act conf	GAL4-VP16 Luc
C=CCn1c(=N)n(CC(=O)c2cccc([N+](=O)[O-])c2)c2ccccc21	.	.	.	.	.	/	/	/
C[C@@H]1CN([C@@H](C)CO)C(=O)c2cc(N(C)C)ccc2O[C@@H](C)CCCCO[C@H]1CN(C)C	/	/	/	/	/	.	/	/
C[C@@H]1CN([C@@H](C)CO)C(=O)c2cc(N(C)C)ccc2O[C@@H]1CN(C)Cc1ccc(C(=O)O)cc1	/	/	/	/	/	.	/	/
CC1=C(/C=C/C(C)=C/C=C/C(C)=C\C(=O)O)C(C)(C)CCC1	.	.	.	.	.	.	/	/
c1coc(CNc2nc3ccccc3s2)c1	.	.	.	.	9.7	.	15.0	12.2
COc1ccc(NC(=O)Nc2ccc3c(c2)C(=O)N([C@H](C)CO)C[C@H](C)[C@H](CN(C)Cc2ccccc2)OCCCC[C@@H](C)O3)cc1	/	/	/	/	/	.	/	/
COc1ccc2cc(-c3ccccc3)c(=O)oc2c1	.	.	.	.	9.7	.	.	9.2
COc1cccc(C(=O)Nc2ccc(C)cc2)c1	.	.	.	.	11	.	.	6.6
Cc1cc(C(=O)N/N=C/c2cccc(Cl)c2Cl)no1	.	.	.	.	10.7	?	.	8.8
CCN1CCN(CCOc2cccc(Oc3ccccc3)c2)CC1	.	.	.	.	8.0	/	.	.
CC1CCN(CCc2nc3cc(NC(=O)NC4CCCCC4)ccc3n2C)CC1	.	.	.	.	8.5	.	.	.
COc1ccc(-c2[nH]ncc2Oc2ccccc2OC)c(O)c1	.	.	.	.	.	.	/	/
O=C(NCc1ccco1)c1cccc2c1C(=O)c1ccc(N3CCC(N4CCCCC4)CC3)cc1S2(=O)=O	/	.	.	.	.	.	/	/
C[C@H]1CCCCO[C@H](CN(C)C(=O)c2ccccc2)[C@@H](C)CN([C@@H](C)CO)C(=O)c2cc(NS(C)(=O)=O)ccc2O1	/	/	/	/	/	.	/	/
O=C(Cc1ccccc1)N(c1ccc(F)cc1)C1C=CS(=O)(=O)C1 (centres undefined)	.	.	.	.	9.9	.	.	.
CCOC(=O)c1cnc2c(N=Nc3ccccc3)c(N)nn2c1N	.	.	.	.	8.3	.	11	12
Cn1c(-c2ccccc2)cc2ccccc21	.	.	.	.	.	.	/	/
N/C(=N\OC(=O)c1ccc(F)cc1)c1ccccc1	.	.	.	.	.	.	/	/
CCC(=O)Nc1ccc2c(c1)C(=O)N(C)[C@H]1CC[C@H](CC(=O)Nc3cccc(F)c3)O[C@@H]1CO2	/	/	/	/	/	.	/	/
CCCN(CCC)CCCNC(=S)Nc1ccc2nc(N3CCCC3)cc(C)c2c1	.	.	.	.	14.8	.	16.2	.
Cc1ccc(-c2cn3cccc(C)c3n2)cc1	23	.	.	.	14	/	.	12
CCOc1ccc(NC(=O)CSc2nccn2Cc2ccco2)cc1	.	.	.	.	11.0	.	.	.
O=C(Cc1ccccc1[N+](=O)[O-])c1ccc2c(c1)OCO2	.	.	.	.	11	/	.	.
Cc1cc(C)c(S(=O)(=O)c2cccc(Cl)c2)c(=O)[nH]1	.	.	.	.	11	.	.	.
COc1cccc(C(=O)NCCSc2ccc(F)cc2)c1	.	.	.	.	16	/	12	10.0
C=CCn1c(SCC(=O)NCc2ccco2)nnc1-c1ccc2ccccc2n1	.	.	.	.	8.3	.	.	.
O=C1C(=Cc2cccs2)Oc2ccccc21	.	.	.	.	8.7	.	.	.

Screening results: PubChem BioAssay, several laboratories
